# In PubChem BioAssay AID1240 (Sanford-Burnham Center for Chemical Genomics, 2008):
# Hit rate of the full screen: of about 50,000 compounds, about 800 (1.6%) showed an effect of 50% or more. Shown is part of a subset that was picked to be rich in strong results.
# Target: Bcl-2-like protein 10 (Homo sapiens) (UniProt Q9HD36)
# Assay: TR3 peptide-Bcl-B binding displacers, biochemical primary FP assay, phenotype converters (AID 1240);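 also: 0% = Bcl-B with tracer peptide and DMSO and 100% = tracer peptide lacking Bcl-B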
# Conditions: GST-Bcl-B / FITC-TR3 peptide fluorescence polarization; stronger effect = higher value; compound at 3.75 mg/L
# Bcl-2-like protein 10 (Homo sapiens), sequence (Q9HD36 whole entry, looked up): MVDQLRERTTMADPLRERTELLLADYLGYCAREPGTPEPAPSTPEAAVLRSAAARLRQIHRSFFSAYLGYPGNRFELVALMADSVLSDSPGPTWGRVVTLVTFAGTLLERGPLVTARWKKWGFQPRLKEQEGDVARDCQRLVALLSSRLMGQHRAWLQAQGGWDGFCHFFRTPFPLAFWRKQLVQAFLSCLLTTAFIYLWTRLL
row,Compound,displacement
1,Cc1ccccc1OCC(=O)Nc1ccc(I)cc1Cl,9.5%
2,COc1ccc(-c2noc(-c3ccc(C)c([N+](=O)[O-])c3)n2)cc1OC,54.4%
3,O=c1/c(=C\c2ccccc2OCc2cccc3ccccc23)sc2nc3ccccc3n12,104%
4,CC(=O)NC1=NC(=O)/C(=C/c2ccc(C)cc2)S1,118%
5,CCOC(=O)c1ccc(NC(=O)c2cc(-c3cccs3)nc3ccccc23)cc1,4.7%
6,COc1ccc(-c2nnc(-c3cccc([N+](=O)[O-])c3)o2)cc1,5.8%
7,Cc1cc(C=C2C(=O)NC(=O)NC2=O)c(-c2ccccc2)n1-c1ccccc1,150%
8,O=C(Nc1ccccc1C(=O)Nc1ccccn1)c1ccc([N+](=O)[O-])cc1,45.1%
9,COc1ccc(CC(c2nc3ccccc3[nH]2)C(C)c2nc3ccccc3[nH]2)cc1 (stereo not drawn),8%
10,CCCOP(=O)(OCCC)C(Nc1ccc(Cl)cc1)c1ccc(Br)cc1 (stereo not drawn),17.1%
11,Cc1ccccc1-n1c(O)c(C=NCCCn2ccnc2)c(=O)[nH]c1=O,-3.4%
12,COc1ccc(CSc2nc3ccccc3n2C)cc1F,-9.9%
13,COc1cc(/C=C2\C(=O)NN(c3ccccc3)C2=O)ccc1OCc1ccccc1F,8.9%
14,Cc1cc(Br)cc2c1NC(=O)C21OCCO1,-4.3%
15,CCCCCCCNc1ccc(NC(=O)c2ccccc2)c2c1C(=O)c1ccccc1C2=O,1.5%
16,CCn1nnnc1-c1ccc(OC)c(S(=O)(=O)Nc2ccc(Cl)cc2)c1,9.3%
17,CCOc1cc(/C=C2\Sc3ccccc3C2=O)ccc1OC,0.2%
18,CN1C(=O)NC(=O)/C(=C/c2ccc(-c3ccc(Cl)cc3Cl)o2)C1=O,72.6%
19,O=C1/C(=C/c2ccccc2[N+](=O)[O-])SC(=S)N1Cc1ccco1,16.5%
20,COc1ccc(C=C2C(=O)N(C)C(=O)N(C)C2=O)cc1O,-7.9%
21,CCOc1ccc(/C=C2/C(=O)NC(=O)N(c3ccc(C)cc3)C2=O)cc1,-9.7%
22,COc1ccc(Cl)cc1C(=O)Nc1cccc2nsnc12,12.8%
23,Cc1c(-c2nc(-c3ccncc3)no2)cccc1[N+](=O)[O-],0.7%
24,Cc1sc2ncn(/N=C/C=C3\N(C)c4ccccc4C3(C)C)c(=O)c2c1C,75.7%
25,COc1ccc(OC)c(/C=C2\SC(=S)N(c3ccccc3C)C2=O)c1,158%

row,Compound,displacement
1,CC(=O)c1ccc2c3c(onc13)-c1ccccc1C2=O,2.4%
2,O=C(Cn1cc(/C=C2\NC(=O)NC2=O)c2ccccc21)Nc1ccccc1,7.5%
3,O=c1[nH]c(=O)n(-c2ccc(Cl)cc2)c(O)c1C=Nc1cccc(F)c1,10%
4,O=C(COc1ccc([N+](=O)[O-])cc1)Nc1cc(-c2nc3ccccc3s2)ccc1Cl,9%
5,COc1ccc(C)cc1NC(=O)COc1ccc(Br)cc1C,7.7%
6,COc1ccc(Br)cc1C(=O)Nc1cc2nn(-c3ccc(C)cc3)nc2cc1C,-6.9%
7,COc1cc(/C=C2\SC(=S)N(C)C2=O)cc(Br)c1O,-47.9%
8,COc1ccc(N2C(=O)/C(=C\c3ccc(OC)cc3OC)N=C2c2ccccc2)cc1,192%
9,O=C1OC(c2ccccc2)=C/C1=C/c1ccc2c(c1)OCO2,-0.2%
10,O=C1NN(c2ccccc2)C(=O)/C1=C/c1ccc(-c2ccccc2Cl)o1,-13.5%
11,Cc1cccc(N2C(=O)S/C(=C\c3ccccc3)C2=O)c1,12.3%
12,CN(C)CCCNC(=O)c1ccc2sc3cc(=O)c(N)cc-3nc2c1,44.6%
13,COc1ccc(Cl)cc1N(CC(=O)N1CCCCC1)S(=O)(=O)c1ccc(C)c([N+](=O)[O-])c1,2.3%
14,O=C(CSc1nc2sc3c(c2c(=O)[nH]1)CCCC3)NCc1ccco1,59.8%
15,COc1cc([N+](=O)[O-])ccc1-c1ccc(/C=C2\C(=O)NC(=S)N(c3ccc(Cl)cc3)C2=O)o1,16.2%
16,CCN1C(=O)c2cccc3c(S(=O)(=O)N(C)C)ccc1c23,6.6%
17,CC(=O)c1ccc(NC(=O)c2cnccn2)cc1,37.3%
18,C=CCc1ccccc1OCCOc1cccc(/C=c2\sc3nc4ccccc4n3c2=O)c1,13.4%
19,Cc1ccc(/C(O)=C/c2nc3ccc([N+](=O)[O-])cc3oc2=O)o1,-6.6%
20,COc1cc(C=C2C(=O)NC(=O)NC2=O)ccc1OCc1c(C)no[n+]1[O-],-3.9%
21,N#C/C(=C/c1cc([N+](=O)[O-])ccc1Cl)C(=O)Nc1cccc(Br)c1,-3.3%
22,Cc1cc(Cl)ccc1OCC(=O)Nc1nc2ccc(Cl)cc2s1,-7.8%
23,Cc1no[n+]([O-])c1COc1ccc(/C=C2\SC(=S)NC2=O)cc1,-27.5%
24,CN(C1CCS(=O)(=O)C1)S(=O)C12CC3CC(CC(C3)C1)C2 (stereo not drawn),-4.8%
25,COc1cc([N+](=O)[O-])ccc1-c1ccc(/C=C2\C(=O)NC(=O)N(c3ccc(Cl)cc3)C2=O)o1,14%

row,Compound,displacement
1,Cc1nc(-c2ccccc2)nc2[nH]ccc(=O)c12,11.9%
2,CC(C)N1C(=O)c2cccc3c(N4CCCCC4)ccc(c23)C1=O,9.8%
3,O=C(NC12CC3CC(CC(C3)C1)C2)c1ccc(Cl)c(Cl)c1,6.9%
4,Cc1cc(NCCCO)n2c(nc3ccccc32)c1C#N,160%
5,COC(=O)C1=C(C)N(C)C(=O)/C1=C\c1ccc2c(c1)OCO2,-0.7%
6,COc1ccc(/C=C2\SC(=O)N(CCC(=O)Nc3ccccc3C)C2=O)cc1OC,79.4%
7,CCCCN1C(=O)/C(=C\c2ccc(N(CC)CC)cc2)SC1=S,-18.9%
8,Cc1ccc(-c2ccc(OCC(=O)N3CCCc4ccccc43)cc2)cc1,59.3%
9,O=[N+]([O-])c1ccc(-c2ccc(/C=N/n3cnnc3)o2)cc1,139%
10,CC(=NCCN1CCNCC1)C1=C(O)CC(C)(C)CC1=O,-4.3%
11,COc1ccc(C2CC(c3ccc(F)cc3)=NN2c2ccccc2F)cc1OC (stereo not drawn),-4.3%
12,CCCSc1nnc2n(-c3ccc(OC)cc3)c(=O)c3c4c(sc3n12)CCCC4,34.9%
13,CCNC(=O)/C=C/c1cn(-c2ccccc2)nc1-c1ccccc1,9.4%
14,CC(C)(C)OC(=O)COc1ccc2cc(-c3nc4ccccc4s3)c(=O)oc2c1,92%
15,CCOC(=O)c1c(NC(=S)NC(=O)/C=C/c2ccco2)sc(C)c1C,23.9%
16,Cc1cc(NS(=O)(=O)c2ccc(NC(=O)C(Cl)(Cl)Cl)cc2)nc(C)n1,1.3%
17,Cc1onc(-c2ccccc2Cl)c1C(=O)NC12CC3CC(CC(C3)C1)C2,1%
18,COc1ccc(C(=O)/C=C\Nc2ccc(Cl)cn2)cc1,-23.9%
19,Cc1ccsc1/C=C(/C#N)c1nc(-c2ccc(-c3ccccc3)cc2)cs1,3.1%
20,O=c1/c(=C/c2cccs2)sc2nc3ccccc3n12,7.2%
21,C/C(=N\OC/C(O)=C(\C#N)c1nc2ccccc2[nH]1)c1ccc(Br)cc1,46.6%
22,CCOc1cc(/C=C2\SC(=S)N(C)C2=O)ccc1O,-6.7%
23,O/N=C/c1cn(-c2ccccc2)nc1-c1ccccc1,10%
